# GLP1R cytotox: qHTS of GLP-1 Receptor Inverse Agonists: Cytotox Screen | HEK293 cAMP-luciferase reporter cells, luminescence, 24 h | Potency, µM (top dose mostly 38.3 µM), without a hit: at the top dose activity change, negative = inhibition, actives largely listed as inhibitors | 0.13% of 410,000 active | AID 624418, 2012;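 note: loss of luciferase light is scored as toxicity; % is set by controls: 0 for no effect and ±100 for the full control effect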
#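 Here, cytotoxicity is scored as loss of luminescence. The MLSMR collection was tested on cells seeded in medium containing 10% Nu serum, with a 24 hr compound exposure preceded by 12 hours of culture.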
# VP16 counter: VP16 counterscreen qHTS for inhibitors of ROR gamma transcriptional activity | Drosophila S2 Gal4-VP16 UAS-luciferase, luminescence, 20 h | Potency, µM (doses to about 53.6 µM), without a hit: at the top dose activity, negative = inhibition, usual class: inhibitors | 3.5% of 310,000 active | AID 2546, 2010;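 note: Gal4-VP16 expression switched on by copper sulfate through the metallothionein promoter; % is set by controls: 0 for no effect and ±100 for the full control effect; nearly all actives have a fitted effect of over 50% in size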
# RORgamma inh: qHTS for inhibitors of ROR gamma transcriptional activity; Nuclear receptor ROR-gamma (Mus musculus), P51450; Drosophila S2 Gal4-RORgamma UAS-luciferase reporter, 20 h; Potency, µM (top dose mostly 53.6 µM), for inactives: top-dose activity change, negative = inhibition, hits mostly inhibitors; 5.4% of 310,000 active; AID 2551, 2010; note: % is set by controls: 0 for no effect and ±100 for the full control effect; nearly all actives have a fitted effect of over 60% in size
#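 Compounds are pin-transferred onto Drosophila Schneider cells expressing a copper-inducible Gal4–ROR gamma transactivation domain fusion. After 1 hr, copper sulfate is added to 700 uM final; luciferase is read 20 hr later.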
# GLP-1R agonist: qHTS of GLP-1 Receptor Agonists; Glucagon-like peptide 1 receptor (Homo sapiens), P43220; HEK293 GLP-1R CRE-luciferase, luminescence, 4-6 h; cells express a hypersensitive GLP-1R form; Potency, µM (doses to about 45.6 µM), for the others: at the top dose activation, hits mostly activators; 0.007% of 380,000 active; note: % of control where 0% means no effect
# Target sequence (P43220 whole entry, looked up): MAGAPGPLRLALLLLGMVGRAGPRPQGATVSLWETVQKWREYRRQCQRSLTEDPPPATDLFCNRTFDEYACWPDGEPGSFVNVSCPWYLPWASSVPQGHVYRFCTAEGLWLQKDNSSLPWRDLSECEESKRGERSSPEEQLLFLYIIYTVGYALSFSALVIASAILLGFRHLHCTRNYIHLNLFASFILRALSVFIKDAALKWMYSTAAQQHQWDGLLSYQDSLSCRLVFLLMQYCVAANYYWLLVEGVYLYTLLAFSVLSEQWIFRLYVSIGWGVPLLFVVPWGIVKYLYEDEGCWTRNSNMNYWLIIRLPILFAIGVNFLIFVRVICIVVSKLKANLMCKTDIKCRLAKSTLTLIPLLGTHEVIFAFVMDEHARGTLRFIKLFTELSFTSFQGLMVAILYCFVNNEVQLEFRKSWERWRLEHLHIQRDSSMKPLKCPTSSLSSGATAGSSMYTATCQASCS
# GLP1R inv ag: qHTS of GLP-1 Receptor Inverse Agonists (Inhibition Mode) | Glucagon-like peptide 1 receptor (Homo sapiens), P43220 | HEK293 GLP-1R CRE-luciferase, luminescence, 24 h; GLP-1R form is constitutively active | Potency, µM (titrated, usually from 38.3 µM), without a hit: at the top dose activity change, negative = inhibition, usual class: inhibitors | 1.6% of 410,000 active | AID 624417, 2012; note: % is set by controls: 0 for no effect and ±100 for the full control effect; nearly all actives have a fitted effect of over 55% in size
#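 Using stably transfected HEK293 (constitutively active GLP-1R, cAMP-luciferase reporter), compounds were incubated 24 hr and luciferase measured by luminescence.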
# An asterisk follows results filed as active; i = inactive; ? = inconclusive; . = not tested or not shown; [ ] = dose if it differs, or a comment. In the library only some 5.9% were active in any assay of this set; here they are far more common. Calls come from the whole dose curve; as a rule, active = well fitted curve in the direction sought with a large enough effect; inconclusive = small, poorly fitted or top-dose-only effect, or another doubt; inactive = no such curve, though single readings can be large; an effect the other way counts as inactive or inconclusive. Potency is the fitted concentration of half-maximal effect.
SMILES,GLP1R cytotox,VP16 counter,RORgamma inh,GLP-1R agonist,GLP1R inv ag
COc1ccc(-c2ccc(F)cc2)cc1C1C2C=CCC(C)C2C(=O)N1Cc1ccccc1 (stereo not drawn),.,-8%,45%,.,.
Cc1cccc(-c2ocnc2C(=O)Nc2ccccc2NC(=O)c2ccccn2)c1,?,8.9µM*,0.56µM*,14%,0.5µM*
CCOc1ncccc1C(=O)OCC(=O)Nc1ccc(-c2nc3ccc(C)cc3s2)cc1,10%,?,0.4µM*,-3%,-18%
COc1ccccc1-c1nc2ccc(Cl)cc2c(=O)n1O,-3%,-11%,-30%,-7%,9%
O=C(Cc1ccc(-c2ccccc2)cc1)Nc1ccccn1,1%,2%,-17%,10%,-21%
Cn1c(C(=O)Nc2ccc(OC(F)(F)F)cc2)cc2c(=O)n3ccccc3nc21,18%,.,.,.,2%
CCCn1c(NC(=O)CCNC(=O)c2ccccc2Cl)nc2ccccc21,-9%,.,.,7%,10%
O=C1OC(=O)c2ccccc21,.,7%,-29%,.,.
Oc1cccc(C(Nc2ccccn2)c2ccc3cccnc3c2O)c1Cl (stereo not drawn),-6%,.,.,.,?
CC1(C)C2CCC(C2)C1C/C=N/NC(N)=S (stereo not drawn),?,4µM*,1.8µM*,-4%,?
CCc1c(C)sc(NC(=O)c2noc(C)c2[N+](=O)[O-])c1C#N,0%,?,18µM*,-7%,0%
O=C(NCc1n[nH]c(=S)n1-c1ccc(F)cc1)c1ccc(S(=O)(=O)N2CCCCC2)cc1,1%,-2%,-24%,7%,9%
COc1ccc(CN(C)C(=O)CNC(=O)Cc2cccc3ccccc23)c(OC)c1OC,0%,-16%,14%,27%,7%
O=Cc1ccc(Sc2nnc(-c3ccccc3)o2)c([N+](=O)[O-])c1,?,?,-19%,-14%,3%
Cc1nc2scc(C)n2c(=O)c1S(=O)(=O)Nc1cccc(C(F)(F)F)c1,2%,.,.,.,11µM*
N#C/C(=N\Nc1ccc(S(=O)(=O)N2CCCCC2)cc1)C(N)=S,?,-22%,?,0%,?
O=C(NNC(=O)c1ccccc1Cl)c1ccccc1Cl,1%,-1%,-21%,2%,36%
O=C(c1ccccc1)N1CCN(CC#Cc2ccccc2)CC1,-10%,1%,-17%,1%,-13%
CCOc1ncccc1C(=O)OCC(=O)Nc1ccc2c(c1)OCCO2,6%,.,.,29%,15%
O=C(CC1N=C2c3ccccc3N=C(SCc3ccccc3Cl)N2C1=O)NCCc1ccccc1 (stereo not drawn),-11%,.,.,.,-3%
Cc1cc(C)c2oc(-c3ccc(C)c(NC(=S)NC(=O)c4cccs4)c3)nc2c1,-4%,?,2µM*,-15%,-18%
CCc1ccc(NC(=O)CCn2cnc3ccccc3c2=O)cc1,6%,.,.,.,2%
CCOC(=O)[C@@H]1[C@H]2COc3cc(OC)ccc3[C@H]2N2C(=O)N(c3ccc(Br)cc3)C(=O)[C@]12C,-17%,.,.,1%,-8%
Cc1ccc(OCCn2cc(C(=O)c3ccco3)c3ccccc32)cc1C,-21%,.,.,.,10µM*
Cc1ccsc1/C=N/n1c(COc2ccccc2)n[nH]c1=S,-7%,6.3µM*,6.3µM*,-2%,6%
SMILES,GLP1R cytotox,VP16 counter,RORgamma inh,GLP-1R agonist,GLP1R inv ag
CCOc1ccc(-n2c(=O)c3c4c(sc3n(CC(=O)NC(C)CC)c2=O)CCC4)cc1 (stereo not drawn),3%,.,.,.,5%
O=C(NNC(=O)c1ccc(Cl)cc1Cl)Nc1ccccc1,3%,14%,37%,-5%,4%
Cc1cc(C)c2oc(-c3ccc(Cl)c(NC(=O)c4cccs4)c3)nc2c1,4%,.,.,2%,10%
O=c1[nH]c2c(oc3ccccc32)c(=O)n1Cc1ccccc1,8%,14%,0%,1%,16%
O=C(COC(=O)c1ccc(O)cc1O)NC12CC3CC(CC(C3)C1)C2,-3%,.,.,0%,?
COc1ccc(C(c2nnnn2CCc2ccccc2)N2CCN(C)CC2)cc1OC (stereo not drawn),-2%,-2%,13%,5%,0%
COc1cccc(C(=O)O/N=C(\N)c2ccccn2)c1,-7%,14µM*,?,-7%,?
C#CCn1c(=NC(=O)c2ccc(S(=O)(=O)N3CCc4ccccc4C3)cc2)sc2cc(S(N)(=O)=O)ccc21,3.5µM*,10µM*,11µM*,-31%,4µM*
N=c1c(-c2nc3ccccc3[nH]2)cc(C(=O)c2ccco2)nn1-c1ccccc1,?,5µM*,2.8µM*,6%,13%
COc1ccc2c(c1)C(c1ccccc1C)CC(=O)O2 (stereo not drawn),.,-12%[96.6 µM],-5%[96.6 µM],.,.
Cc1ccc(Cc2ccc(C(=O)NNC(N)=S)o2)cc1,-1%,-16%,10µM*,6%,-10%
Cc1ccc2c(Sc3ccc(Cl)cc3)c(C(=O)N3CCCCC3)[nH]c2c1,-5%,.,.,.,?
N#Cc1c(NC(=O)CSc2ncn[nH]2)sc2c1CCCC2,-22%,0.11µM*,0.32µM*,4%,15%
Cc1ccc(CNCC(O)(c2ccccc2)c2ccccc2)cc1,2%,-12%,?,-3%,?
CC1CCCCC1NC(=O)CCCn1c(=S)[nH]c2ccsc2c1=O (stereo not drawn),-1%,?,18µM*,-1%,0%
CCOC(=O)c1oc2ccc(Br)cc2c1NC(=O)CN1CCN(C)CC1,-3%,-4%,18%,10µM*,8.9µM*
COc1ccc(C(C[N+](=O)[O-])c2c(C)[nH]n(-c3ccccc3)c2=O)cc1 (stereo not drawn),-12%,?,13µM*,7%,-29%
Cc1ccc(NC(=S)N/N=C/c2ccc([N+](=O)[O-])s2)cc1,?,16µM*,7.1µM*,-4%,?
Cc1cc(C(=O)CCl)c(C)n1-c1cccc([N+](=O)[O-])c1,?,?,8.9µM*,0%,?
S=C(NCc1ccccc1)NNc1nc2ccccc2[nH]1,-29%,-9%,4.5µM*,5%,?
